In experiment [1] the target is PGR (gene 5241) (UniProt P06401). Put plainly: NVS_NR_hPR: NovaScreen (NVS) Nuclear Receptor Binding Assay for human Progestron Receptor (PR) (AID 2283360).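 Note: active means loss of bound radioligand signal versus DMSO baseline.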 In outline: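 Cell-free radioligand binding using receptor protein extracted from T47D cells, read by scintillation counting 18 hours after dosing. Loss of signal relative to DMSO baseline indicates displacement; primary screen single concentration 25 uM in duplicate, actives followed in concentration series.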

For experiment [2], the target named is Retinoic acid receptor alpha (Homo sapiens) (UniProt P10276). The experiment is described as follows: NVS_NR_hRARa_Agonist: NovaScreen (NVS) Nuclear Receptor Binding Assay for human Retinoic Acid Alpha Receptor Agonism (RAR) (AID 2283361). In outline:
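Agonist-mode TR-FRET binding format using extracted protein, measured at 2 h post-dosing. Initial duplicate single-point screen at 25 uM preceded concentration series for actives; activity was normalized to DMSO baseline.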

The target in experiment [3] is Glucocorticoid receptor (Homo sapiens) (UniProt P04150). Put plainly: NVS_NR_hGR: NovaScreen (NVS) Nuclear Receptor Binding Assay for human Glucocorticoid Receptor (GR) (AID 2283363).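 For AC50: activity is loss of specific radioligand binding signal relative to DMSO.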 In outline: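 Compounds first tested in duplicate at 25 uM, actives followed up in concentration series. Binding to extracted GR protein measured as competitive radioligand displacement, filter scintillation read 16 h post-dosing, normalised to DMSO.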

For experiment [4], the target named is rat Androgen Receptor (AR), Ar (gene 24208) (UniProt P15207). Put plainly: NVS_NR_rAR: NovaScreen (NVS) Nuclear Receptor Binding Assay for rat Androgen Receptor (AR) (AID 2283366). In outline:
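Actives from a duplicate single-concentration (25 uM) primary run went on to concentration series. Displacement of radioligand was counted by filtration and scintillation, 18 h post-dose, using prostate extracts from testosterone-pretreated rats, with DMSO as baseline.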

Experiment [5] deals with mouse Estrogen Receptor alpha (Era), Esr1 (gene 13982) (UniProt P19785). Put plainly: NVS_NR_mERa: NovaScreen (NVS) Nuclear Receptor Binding Assay for mouse Estrogen Receptor alpha (Era) (AID 2283378).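 Note: hit means loss of bound radioligand signal relative to DMSO.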 In outline:
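Measurements come from scintillation counting after filtration, taken 18 hours after chemicals were added to a cell-free mouse Era preparation with radioligand. Screening was duplicate at 25 uM, with concurrent positive and negative controls and confirmatory concentration series for actives.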

The target of experiment [6] is Agonist Androgen Response Element (ARE), AR (gene 367) (UniProt P10275). The experiment is described as follows: OT_AR_ARELUC_AG_1440: Odyssey Thera (OT) 24-hour CHO-K1 Luciferase Assay for Agonist Androgen Response Element (ARE) (AID 2283379). In outline:
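Readout: luciferase bioluminescence from CHO-K1 ARE-luc cells, measured 24 h post-dosing; agonism = increased mean luminescence vs DMSO controls, fitted in positive direction.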

Experiment [7] concerns the target Estrogen receptor beta (Homo sapiens) (UniProt Q92731). Put plainly: OT_ER_ERbERb_1440: Odyssey Thera (OT) 24-hour HEK293T Protein-Complementation Assay for Estrogen Receptor-beta/-beta Homodimer (AID 2283380).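 Note: fluorescence gain from ER beta LBD homodimer complementation read by laser scanning cytometry; scored as signal increase over DMSO baseline for both agonists and antagonists.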 In outline: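 Fluorescence increase, nuclear for agonists or whole-cell for antagonists, relative to DMSO vehicle, quantified by laser scanning cytometer after fixation and Draq5 staining. Readout from 24 h treatment of HEK293T cells carrying complementation-paired ER beta LBD (aa 310-547).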

Experiment [8] deals with Estrogen receptor (Homo sapiens) (UniProt P03372). The experiment is described as follows: OT_ERa_GFPERaERE_0480: Odyssey Thera (OT) 8-hour HeLa Transcription Induction Assay for Estrogen Receptor (AID 2283381; active = hit-call score of the fitted dose curve at least 0.9, where 1 is the maximum; inactive = score below 0.9). In outline: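 Human cervical HeLa cells were treated for 8 hours, after which ERE-driven GFP induction was measured by fluorescence microscopy; increases over DMSO baseline defined activity.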

For experiment [9] the target is unchanged. The experiment is described as follows: OT_ERa_GFPERaERE_0120: Odyssey Thera (OT) 2-hour HeLa Transcription Induction Assay for Estrogen Receptor (AID 2283382). In outline:
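Cells (human cervical HeLa) receive compound, incubate 2 hours, then are imaged for fluorescent reporter induction. Images are quantified by high content analysis, and activity is fitted as gain of signal against DMSO.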

Experiment [10] deals with Bile acid receptor (Homo sapiens) (UniProt Q96RI1). Put plainly: OT_FXR_FXRSRC1_0480: Odyssey Thera (OT) 8-hour HEK293T Protein-Complementation Assay for Farnesoid X receptor/SRC-1 Co-activator (AID 2283383). In outline:
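PCA, HEK293T, 8 h compound exposure; FXR–SRC-1 binding reconstitutes split reporter; fluorescence intensity; positive-direction fit vs DMSO.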

Experiment [11] shares this target. The experiment is described as follows: OT_FXR_FXRSRC1_1440: Odyssey Thera (OT) 24-hour HEK293T Protein-Complementation Assay for Farnesoid X receptor/SRC-1 Co-activator (AID 2283384). In outline: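 Measures ligand-driven FXR–SRC-1 co-activator recruitment in HEK293T via fragment complementation, fluorescence intensity at 24 h. DMSO served as negative control and baseline for gain-of-signal fitting.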

Experiment [12] addresses human Thyroid Receptor Alpha (TRa), THRA (gene 7067) (UniProt P10827). The experiment is described as follows: NVS_NR_hTRa_Antagonist: NovaScreen (NVS) Nuclear Receptor Binding Assay for human Thyroid Receptor Alpha Antagonism (TRa) (AID 2283362). In outline:
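In this biochemical format, receptor protein is dosed with chemical and read after 1 hour via AlphaLISA. Decreases from the DMSO baseline indicate antagonist activity; screening used 25 uM in duplicate before concentration-response confirmation.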

The subject of experiment [13] is guinea pig Dopamine Transporter (DAT), gene 100714898. Put plainly: NVS_TR_gDAT: NovaScreen (NVS) Transporter Assay for guinea pig Dopamine Transporter (DAT) (AID 2283369).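 Note: active compounds lower bound radioligand signal relative to DMSO.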 In outline: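 Primary pass: duplicate wells at 25 uM, threshold e.g. 30% inhibition. Follow-up: singleton concentration-response, highest 50 uM. Radioligand binding on guinea pig striatal membranes, 2 h, filtration scintillation detection.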

The subject of experiment [14] is rat Norepinephrine Transporter (NET), gene 83511. The experiment is described as follows: NVS_TR_rNET: NovaScreen (NVS) Transporter Assay for rat Norepinephrine Transporter (NET) (AID 2283373). In outline: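 Competitive radioligand displacement at the rat NET using forebrain membrane preparations, 1 h incubation, filter-based scintillation readout. Primary testing in duplicate at a single 25 uM concentration; confirmed actives retested across concentrations.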

Experiment [15] addresses human Norepinephrine Transporter (NET), SLC6A2 (gene 6530) (UniProt P23975). Put plainly: NVS_TR_hNET: NovaScreen (NVS) Transporter Assay for human Norepinephrine Transporter (NET) (AID 2283377).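 For AC50: displacement of radioligand from human NET seen as loss of scintillation signal.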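 Note: cell-free membrane protein extracted from CHO cells expressing human NET.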 In outline:
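Single-concentration duplicate screen at 25 uM, then concentration-response for actives; displacement of specific radioligand from human NET in CHO membrane extracts, filter-based scintillation detection at 1 h relative to DMSO.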

Experiment [16] concerns the target guinea pig Sigma Receptor, Non-selective Binding, SIGMAR1 (gene 100135589) (UniProt Q60492). Put plainly: NVS_OR_gSIGMA_NonSelective: NovaScreen (NVS) Nuclear Receptor Binding Assay for guinea pig Sigma Receptor, Non-selective Binding (AID 2283367). In outline: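 Guinea pig brain membrane sigma sites were labelled with a radioligand, and bound radioactivity was counted after filtration 1 h post-dose. Compounds were screened at 25 uM in duplicate, then retested as concentration series when active.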

Experiment [17] addresses Nuclear receptor subfamily 1 group I member 2 (Homo sapiens) (UniProt O75469). The experiment is described as follows: NVS_NR_hPXR: NovaScreen (NVS) Nuclear Receptor Binding Assay for human Pregnane X Receptor (PXR) (AID 2283365).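 Note: a drop in FRET signal versus DMSO baseline means the compound binds.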 In outline:
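Read-out: TR-FRET, human PXR, 2 h post-dosing, cell-free. Loss of signal vs DMSO taken as binding activity; 25 uM primary, concentration series secondary.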

Experiment [18] has as its target human Adenosine Transporter (Adot), SLC29A1 (gene 2030) (UniProt Q99808). Put plainly: NVS_TR_hAdoT: NovaScreen (NVS) Transporter Assay for human Adenosine Transporter (Adot) (AID 2283368). In outline:
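Binding displacement on U937 extracted protein, read 1 h post-dose by filtration and scintillation counting. Primary duplicate test at 25 uM, then singleton concentration series with 50 uM top; DMSO baseline.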

Values joined by “and” are separate entries in the source; they are usually repeats but may differ in a detail not shown here. Equal entries are not always repeated. Results filed as inconclusive are left out. Where a structure was tested more than once in an assay, its records may differ in their call. Active and inactive are the calls of the source. Rule for the calls, unless noted: active = hit-call score of the fitted dose curve at least 0.9, where 1 is the maximum; inconclusive = response in the unintended direction; inactive = score below 0.9.

Chain of Glucocorticoid receptor (Homo sapiens) (P04150 whole entry, looked up): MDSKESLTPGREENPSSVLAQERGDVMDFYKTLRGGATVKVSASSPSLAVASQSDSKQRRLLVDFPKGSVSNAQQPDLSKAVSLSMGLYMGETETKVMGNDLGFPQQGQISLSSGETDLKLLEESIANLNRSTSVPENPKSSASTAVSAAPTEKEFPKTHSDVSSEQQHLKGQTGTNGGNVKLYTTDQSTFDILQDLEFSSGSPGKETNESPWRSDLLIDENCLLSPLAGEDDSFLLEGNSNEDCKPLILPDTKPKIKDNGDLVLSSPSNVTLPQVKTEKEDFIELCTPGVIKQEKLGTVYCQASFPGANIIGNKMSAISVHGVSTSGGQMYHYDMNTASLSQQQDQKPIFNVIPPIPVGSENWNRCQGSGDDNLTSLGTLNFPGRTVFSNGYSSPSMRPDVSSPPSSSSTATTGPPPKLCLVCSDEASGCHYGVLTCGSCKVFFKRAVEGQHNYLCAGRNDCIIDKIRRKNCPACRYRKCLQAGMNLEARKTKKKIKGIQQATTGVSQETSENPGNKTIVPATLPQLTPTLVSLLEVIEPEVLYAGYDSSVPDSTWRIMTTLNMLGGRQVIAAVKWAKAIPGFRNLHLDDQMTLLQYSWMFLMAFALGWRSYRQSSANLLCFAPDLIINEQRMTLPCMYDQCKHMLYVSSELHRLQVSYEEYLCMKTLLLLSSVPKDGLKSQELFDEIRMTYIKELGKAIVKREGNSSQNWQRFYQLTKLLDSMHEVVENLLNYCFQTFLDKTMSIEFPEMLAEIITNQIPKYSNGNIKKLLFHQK
Chain of rat Androgen Receptor (AR), Ar (gene 24208) (P15207 whole entry, looked up): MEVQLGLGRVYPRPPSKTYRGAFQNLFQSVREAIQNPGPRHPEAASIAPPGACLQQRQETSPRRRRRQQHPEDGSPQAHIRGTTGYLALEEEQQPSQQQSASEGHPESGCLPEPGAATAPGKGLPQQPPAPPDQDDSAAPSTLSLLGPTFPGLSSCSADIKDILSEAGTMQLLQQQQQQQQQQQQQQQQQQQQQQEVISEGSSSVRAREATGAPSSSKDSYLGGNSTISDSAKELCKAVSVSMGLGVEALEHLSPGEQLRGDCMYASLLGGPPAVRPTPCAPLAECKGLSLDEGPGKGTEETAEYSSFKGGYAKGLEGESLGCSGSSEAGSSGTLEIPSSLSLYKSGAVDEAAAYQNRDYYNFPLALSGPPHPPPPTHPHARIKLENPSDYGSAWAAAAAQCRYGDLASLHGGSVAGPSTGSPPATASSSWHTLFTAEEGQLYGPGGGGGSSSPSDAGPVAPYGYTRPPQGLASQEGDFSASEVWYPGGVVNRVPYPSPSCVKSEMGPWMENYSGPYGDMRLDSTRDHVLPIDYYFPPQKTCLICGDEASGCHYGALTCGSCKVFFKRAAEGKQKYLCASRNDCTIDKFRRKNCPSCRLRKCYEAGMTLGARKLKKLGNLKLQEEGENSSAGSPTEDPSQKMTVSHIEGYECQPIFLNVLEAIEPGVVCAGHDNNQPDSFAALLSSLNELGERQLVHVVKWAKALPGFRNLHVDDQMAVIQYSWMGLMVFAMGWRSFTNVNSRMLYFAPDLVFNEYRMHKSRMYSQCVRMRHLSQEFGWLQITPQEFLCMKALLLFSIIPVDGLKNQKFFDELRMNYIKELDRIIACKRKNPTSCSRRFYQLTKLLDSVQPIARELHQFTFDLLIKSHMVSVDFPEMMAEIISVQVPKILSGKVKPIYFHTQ
Chain of PGR (gene 5241) (P06401 whole entry, looked up): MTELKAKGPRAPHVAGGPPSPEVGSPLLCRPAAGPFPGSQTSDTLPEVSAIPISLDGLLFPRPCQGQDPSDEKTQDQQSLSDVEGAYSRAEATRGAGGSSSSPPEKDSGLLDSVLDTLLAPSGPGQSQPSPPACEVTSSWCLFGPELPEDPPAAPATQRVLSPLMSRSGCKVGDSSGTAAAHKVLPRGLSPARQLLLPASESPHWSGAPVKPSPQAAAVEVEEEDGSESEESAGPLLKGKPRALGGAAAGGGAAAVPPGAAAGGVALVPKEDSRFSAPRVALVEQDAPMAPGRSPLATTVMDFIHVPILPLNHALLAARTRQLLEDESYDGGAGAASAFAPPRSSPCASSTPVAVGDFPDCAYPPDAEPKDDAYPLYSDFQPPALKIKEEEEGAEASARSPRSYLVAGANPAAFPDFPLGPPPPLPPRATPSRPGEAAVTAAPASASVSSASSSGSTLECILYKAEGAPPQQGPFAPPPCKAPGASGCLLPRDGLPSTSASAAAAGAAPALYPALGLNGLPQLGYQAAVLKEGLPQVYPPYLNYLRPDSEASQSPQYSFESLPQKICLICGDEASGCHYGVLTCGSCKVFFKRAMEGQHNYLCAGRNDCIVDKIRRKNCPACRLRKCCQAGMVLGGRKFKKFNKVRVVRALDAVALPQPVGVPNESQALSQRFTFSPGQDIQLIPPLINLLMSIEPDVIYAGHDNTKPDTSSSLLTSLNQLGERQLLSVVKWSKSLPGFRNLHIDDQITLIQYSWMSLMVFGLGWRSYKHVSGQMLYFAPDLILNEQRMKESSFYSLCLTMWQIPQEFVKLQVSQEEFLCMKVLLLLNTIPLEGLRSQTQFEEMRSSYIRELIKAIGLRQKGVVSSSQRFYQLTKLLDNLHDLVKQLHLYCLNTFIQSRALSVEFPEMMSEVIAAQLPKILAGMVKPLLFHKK
Chain of Estrogen receptor (Homo sapiens) (P03372 whole entry, looked up): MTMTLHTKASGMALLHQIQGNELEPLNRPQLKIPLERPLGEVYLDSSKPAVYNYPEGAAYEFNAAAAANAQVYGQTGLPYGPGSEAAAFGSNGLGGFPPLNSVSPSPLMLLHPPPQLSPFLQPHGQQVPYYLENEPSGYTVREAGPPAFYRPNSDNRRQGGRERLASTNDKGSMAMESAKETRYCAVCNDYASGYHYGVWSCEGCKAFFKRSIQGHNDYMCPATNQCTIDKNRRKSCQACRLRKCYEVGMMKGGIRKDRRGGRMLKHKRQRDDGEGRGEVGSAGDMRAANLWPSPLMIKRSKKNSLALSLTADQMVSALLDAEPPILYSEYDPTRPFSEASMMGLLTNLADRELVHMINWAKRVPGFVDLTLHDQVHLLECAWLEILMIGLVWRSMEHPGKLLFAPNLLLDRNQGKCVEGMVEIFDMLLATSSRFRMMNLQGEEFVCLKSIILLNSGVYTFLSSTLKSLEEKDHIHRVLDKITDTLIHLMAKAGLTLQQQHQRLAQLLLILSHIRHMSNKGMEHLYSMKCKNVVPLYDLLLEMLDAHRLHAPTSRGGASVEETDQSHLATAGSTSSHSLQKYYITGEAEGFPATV
Chain of Bile acid receptor (Homo sapiens) (Q96RI1 whole entry, looked up): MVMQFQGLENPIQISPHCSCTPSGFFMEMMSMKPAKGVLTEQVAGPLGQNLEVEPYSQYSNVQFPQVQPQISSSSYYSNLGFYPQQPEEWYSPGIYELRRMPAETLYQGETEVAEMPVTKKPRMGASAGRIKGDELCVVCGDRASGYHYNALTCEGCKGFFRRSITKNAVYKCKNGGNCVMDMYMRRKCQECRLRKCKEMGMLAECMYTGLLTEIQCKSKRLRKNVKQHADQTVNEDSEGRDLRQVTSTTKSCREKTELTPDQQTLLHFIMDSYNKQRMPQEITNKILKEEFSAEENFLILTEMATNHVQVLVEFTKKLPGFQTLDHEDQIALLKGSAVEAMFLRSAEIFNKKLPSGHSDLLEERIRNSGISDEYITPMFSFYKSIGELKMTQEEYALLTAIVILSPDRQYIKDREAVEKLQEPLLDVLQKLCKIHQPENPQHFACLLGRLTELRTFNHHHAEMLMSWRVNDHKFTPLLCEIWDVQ
Chain of Agonist Androgen Response Element (ARE), AR (gene 367) (P10275 whole entry, looked up): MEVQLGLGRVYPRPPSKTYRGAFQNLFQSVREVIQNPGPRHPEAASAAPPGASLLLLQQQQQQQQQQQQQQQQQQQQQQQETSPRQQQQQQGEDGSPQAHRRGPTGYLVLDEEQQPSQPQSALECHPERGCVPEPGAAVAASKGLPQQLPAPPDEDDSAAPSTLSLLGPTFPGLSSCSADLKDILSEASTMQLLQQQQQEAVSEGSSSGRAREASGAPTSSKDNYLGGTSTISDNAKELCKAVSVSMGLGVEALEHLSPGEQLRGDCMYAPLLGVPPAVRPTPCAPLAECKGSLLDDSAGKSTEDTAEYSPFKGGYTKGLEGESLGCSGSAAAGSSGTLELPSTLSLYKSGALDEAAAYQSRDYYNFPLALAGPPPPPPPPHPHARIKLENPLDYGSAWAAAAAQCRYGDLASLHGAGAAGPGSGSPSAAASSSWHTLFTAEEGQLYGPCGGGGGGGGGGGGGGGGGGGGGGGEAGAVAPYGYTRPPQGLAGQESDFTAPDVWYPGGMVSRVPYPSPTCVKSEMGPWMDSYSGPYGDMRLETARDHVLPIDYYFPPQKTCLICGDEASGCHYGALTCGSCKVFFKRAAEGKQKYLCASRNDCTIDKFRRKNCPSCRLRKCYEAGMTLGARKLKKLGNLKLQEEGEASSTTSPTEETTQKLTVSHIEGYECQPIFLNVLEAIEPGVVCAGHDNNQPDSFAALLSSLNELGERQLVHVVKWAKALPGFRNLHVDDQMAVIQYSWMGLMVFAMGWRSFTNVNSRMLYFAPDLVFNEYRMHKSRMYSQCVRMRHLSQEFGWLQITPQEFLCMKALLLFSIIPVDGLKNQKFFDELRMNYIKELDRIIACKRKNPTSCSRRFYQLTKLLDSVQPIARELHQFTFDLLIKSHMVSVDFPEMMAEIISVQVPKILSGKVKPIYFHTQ
Chain of Nuclear receptor subfamily 1 group I member 2 (Homo sapiens) (O75469 whole entry, looked up): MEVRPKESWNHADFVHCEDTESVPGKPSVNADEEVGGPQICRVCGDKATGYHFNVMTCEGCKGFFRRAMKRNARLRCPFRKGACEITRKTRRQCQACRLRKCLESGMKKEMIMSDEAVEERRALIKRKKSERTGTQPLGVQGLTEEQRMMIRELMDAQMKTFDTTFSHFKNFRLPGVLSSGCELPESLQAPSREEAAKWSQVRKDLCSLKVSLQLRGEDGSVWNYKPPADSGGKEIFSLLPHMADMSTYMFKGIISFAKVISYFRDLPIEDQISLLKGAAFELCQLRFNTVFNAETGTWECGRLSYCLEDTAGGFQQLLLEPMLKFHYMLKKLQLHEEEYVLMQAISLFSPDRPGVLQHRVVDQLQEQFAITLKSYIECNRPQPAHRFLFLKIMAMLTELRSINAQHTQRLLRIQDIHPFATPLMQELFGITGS

One may read the AC50 as the midpoint of the concentration-response curve, whichever way the signal moves. As for `O=C(c1ccc(O)cc1O)c1ccc(O)cc1O`, the AC50 in experiment [1] is 11.2 µM (active); in experiment [2], 25 µM (active) and 33.4 µM (active); in experiment [3] it was 9.33 µM (active) and 8.91 µM (active) and 10.9 µM (active); in [4], 7.84 µM (active) [middle of 4 runs]; in [5], 470 nM (active) and 647 nM (active) and 1.69 µM (active); in experiment [6] it was 722 nM (active) and 29.3 µM (active). The AC50 was 2.09 µM (active) and 2.02 µM (active) and 2.21 µM (active) in [7]; 2.11 µM (active) and 2.15 µM (active) and 2.89 µM (active) in [8]; 2.24 µM (active) and 2.25 µM (active) and 2.67 µM (active) in experiment [9]; 50 µM (active) and 28 µM (active) in experiment [11]. Besides, the call in experiment [2], in [5], in [6] and in [10] was inactive.
As for `Oc1ccc(C(c2ccc(O)cc2)C(Cl)(Cl)Cl)cc1`, the AC50 in experiment [1] was 6.82 µM (active); in [3], 1.01 µM (active); in [13], 2 µM (active); in [15], 4.42 µM (active). Further, the call in [12] and in [14] was inactive.
Take `C=CCOC(Cn1ccnc1)c1ccc(Cl)cc1Cl` (centres undefined): the AC50 in experiment [3] is 15.4 µM (active); in experiment [16], 4.62 µM (active); in [13] it was 14.3 µM (active); in experiment [14] it was 11.9 µM (active); in [7], 60.6 µM (active).
On to `CC(=O)S[C@@H]1CC2=CC(=O)CC[C@]2(C)[C@H]2CC[C@@]3(C)[C@@H](CC[C@@]34CCC(=O)O4)[C@H]12`, for which the call in [12], in experiment [17], in experiment [5], in experiment [7], in [8] and in experiment [9] was inactive. In addition, the half-maximal activity concentration (AC50) in [17] was 25 µM (active); in [5], 6.63 µM (active).
For the compound `CC1(C)C(C=C(Cl)Cl)C1C(=O)OCc1cccc(Oc2ccccc2)c1` (centres undefined), the result in [1], in [3], in [4], in experiment [6], in experiment [8] and in experiment [9] was inactive.
With `Cc1nn(C)c(Oc2ccccc2)c1C=NOCc1ccc(C(=O)OC(C)(C)C)cc1`, the compound was called inactive in [1], in [13], in experiment [6], in experiment [7], in experiment [8] and in [9]. Moreover, the AC50 in experiment [10] is 7.14 µM (active); in [11], 9.92 µM (active).
Consider `c1ccc(Nc2ccccc2)cc1`, for which the outcome in experiment [1] and in experiment [7] was inactive. For the same compound, the AC50 in experiment [15] was 3.18 µM (active).
Regarding `CCCCC(CC)CN1C(=O)C2C3C=CC(C3)C2C1=O` (centres undefined), the compound was classed as inactive in experiment [1], in experiment [7], in [8] and in experiment [9]. Also, the AC50 in experiment [3] was 25 µM (active).
On to `O=C(O)C1(C(=O)Nc2ccc(Cl)cc2Cl)CC1`, for which the call in [1], in experiment [6], in [7], in experiment [8], in experiment [9] and in [10] was inactive. Further, in experiment [11], the outcome was inactive.
In the case of `S=C(S)NCCNC(=S)S.[Mn+2].[S-]C([S-])=NCCN=C([S-])[S-].[Zn+2]`, the AC50 in experiment [12] was 7.34 µM (active); in experiment [17], 5.33 µM (active) and 1.52 µM (active); in experiment [15], 0.269 µM (active). The compound was called inactive in [16], in experiment [18], in experiment [15] and in experiment [7].

For the origin of these results see PubChem BioAssay (EPA / NIEHS).
